Source: PubChem BioAssay
KKLEB tox – CF airway cell cytotoxicity counter-screen; KKLEB CF airway cells viability, ATPlite luminescence, overnight; active compounds read low; cells stimulated with P. aeruginosa culture filtrate; activity change (cytotoxicity), % at 5 µM; actives 0.36% (n = 360,000); AID 602141;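 active = corrected activity change at or below -50% at 5 µM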
Peg3 prom inh – reduces Peg3 promoter-driven luciferase expression in HeLa; inhibition, % at 20 µM; HeLa PEG-Prom luciferase reporter, luminescence, overnight; actives 1.7% (n = 360,000);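 active = inhibition of at least 50% at 20 µM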
CF NFkB inh – inhibitors of cystic fibrosis induced NF-kB; actives 0.86% (n = 360,000); inhibition, % at 5 µM; AID 588850; KKLEB NF-kB-GFP reporter, PAF-induced, GFP fluorescence overnight;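 active = at least 50% inhibition at 5 µM, scaled per plate between neutral and stimulator controls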;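 also: PAF is a Pseudomonas aeruginosa culture filtrate used as stimulus; plate controls were PAF-stimulated DMSO wells for no effect and unstimulated DMSO wells for full effect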
Mdm2-MdmX inh – disrupts the human Mdm2-MdmX interaction; O15151+Q00987; SaOS-2 split-luciferase Mdm2/MdmX complementation, luminescence; inhibition, % at 8 µM; actives 3% (n = 330,000); AID 485346;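 active = inhibition of at least 50% at 8 µM in the primary screen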
Target sequence (O15151 whole entry, looked up): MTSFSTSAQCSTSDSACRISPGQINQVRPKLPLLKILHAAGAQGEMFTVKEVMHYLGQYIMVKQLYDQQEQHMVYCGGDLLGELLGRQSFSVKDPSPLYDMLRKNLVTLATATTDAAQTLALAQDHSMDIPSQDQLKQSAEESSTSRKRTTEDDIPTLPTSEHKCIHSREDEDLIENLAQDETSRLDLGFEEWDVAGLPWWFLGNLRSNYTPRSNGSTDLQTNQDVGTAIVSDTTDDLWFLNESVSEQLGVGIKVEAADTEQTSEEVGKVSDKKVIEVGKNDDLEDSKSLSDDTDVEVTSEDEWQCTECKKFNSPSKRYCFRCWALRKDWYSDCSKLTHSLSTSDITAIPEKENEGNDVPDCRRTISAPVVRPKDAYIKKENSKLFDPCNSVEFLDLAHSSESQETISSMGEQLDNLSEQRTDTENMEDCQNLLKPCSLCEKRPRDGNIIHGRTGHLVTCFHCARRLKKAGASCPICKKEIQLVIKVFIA
Target sequence (Q00987 whole entry, looked up): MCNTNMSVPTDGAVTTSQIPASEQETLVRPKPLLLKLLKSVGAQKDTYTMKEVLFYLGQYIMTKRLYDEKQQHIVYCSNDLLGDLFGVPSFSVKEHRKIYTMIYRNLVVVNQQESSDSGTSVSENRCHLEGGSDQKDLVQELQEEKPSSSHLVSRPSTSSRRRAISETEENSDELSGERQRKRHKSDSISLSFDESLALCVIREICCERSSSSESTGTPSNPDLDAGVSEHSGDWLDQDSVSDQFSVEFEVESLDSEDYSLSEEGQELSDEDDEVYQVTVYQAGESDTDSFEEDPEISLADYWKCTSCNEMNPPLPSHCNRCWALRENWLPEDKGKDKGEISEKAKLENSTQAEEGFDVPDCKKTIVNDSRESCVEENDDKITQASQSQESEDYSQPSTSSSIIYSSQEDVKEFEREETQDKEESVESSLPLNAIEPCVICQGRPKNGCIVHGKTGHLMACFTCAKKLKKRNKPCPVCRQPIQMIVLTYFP
LGR2 antag – blocks bursicon-induced cAMP signaling via Drosophila LGR2; HEK293 LGR2, CRE-luciferase, bursicon-stimulated, 4 h; inhibition, % at 9.99 µM; actives 0.35% (n = 380,000); AID 720647;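 active = drop in luminescence signal, shown as inhibition above about 50% in the replicate tests, limit read from the data, passing the limit was not always enough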;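 also: agonist challenge used bursicon conditioned medium at about half maximal strength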
HSP90 inh – inhibitors of HSP90 luciferase refolding in rabbit reticulocyte lysate | luciferase refolding luminescence, 3 h | inhibition, % at 5.6 µM | actives 0.91% (n = 290,000) | AID 1789;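 active = inhibition above the screen-wide mean plus 3 SD, computed separately per campaign, cut at about 16% in these data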;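 also: 0% = DMSO wells and 100% = 60 µM geldanamycin wells; inhibitors lower the luminescence because luciferase stays unfolded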
CF NFkB inh conf – confirmation of cystic fibrosis induced NF-kB inhibitors; shares compounds with CF NFkB inh; KKLEB CF airway cells, PAF-induced NF-kB-GFP fluorescence, overnight; inhibition, % at 5 µM; actives 64% (n = 1,300); in the data active = inhibition above about 40%;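 also: stimulus PAF is a Pseudomonas aeruginosa filtrate and not platelet activating factor; plate controls were DMSO wells with stimulus for no effect and unstimulated DMSO wells for full effect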
Numbers without * were called inactive; · = no result given. Shown are actives, neighbours in structure and some others; about 3.6% of the full set was active somewhere.

SMILES	KKLEB tox	Peg3 prom inh	CF NFkB inh	Mdm2-MdmX inh	LGR2 antag	HSP90 inh	CF NFkB inh conf
Cc1ccc(S(=O)(=O)NCC[C@H]2CC[C@H](NS(=O)(=O)c3ccccc3Cl)[C@@H](CO)O2)cc1	·	·	·	·	7.6	·	·
CCCNC(=O)N1[C@@H]2CNC[C@H]1C2c1ccc(-c2ccc(C)cc2)cc1 (stereo partly specified)	·	·	·	·	-16.8	·	·
CC(=O)Nc1ccc(NC(=O)CSc2nc3ccccc3c(=O)n2CCCN2CCOCC2)cc1	-0.9	27.2	-51.2	5.3	2.0	·	·
COc1cc2c(c(OC)c1OC)-c1ccc(SC)c(=O)cc1C(NC(=O)C(F)(F)F)CC2 (stereo unspecified)	-17.1	-32.6	56.2*	·	-12.8	·	83.8*
Nc1c(C(=O)Nc2ccc(Cl)c(C(=O)O)c2)sc2nc3c(cc12)CCCC3	5.2	6.0	13.6	22.5	18.8	3.5	·
COC(=O)C[C@@H]1CC[C@@H]2[C@@H](COc3ccc(NC(=O)NCc4ccccc4)cc3C(=O)N2C)O1	·	·	·	·	-0.8	·	·
C[C@@H]1CN([C@H](C)CO)S(=O)(=O)c2ccc(-c3cccnc3)cc2O[C@H]1CN(C)Cc1cccnc1	·	·	·	·	-8.6	·	·
COc1cccc(CNC(=O)CN2CCC(c3nc4ccc(C)cc4[nH]3)CC2)c1	-12.8	5.4	56.4*	12.5	-9.6	-1.7	9.9
c1csc(Cc2nn3c(-c4ccncc4)nnc3s2)c1	4.8	-4.6	50.3*	28.2	·	-2.2	48.7*
Cc1ccc2occ(/C=N/NC(=O)c3ccccc3Br)c(=O)c2c1	0.6	29.1	57.2*	37.7	13.6	2.3	57.1*
O=[N+]([O-])c1cc([N+](=O)[O-])c2oc(-c3ccccc3)c(Br)c2c1O	-21.9	21.4	50.3*	·	·	-6.1	87.5*
CC(C)n1c(SCc2ccccc2F)nc2c1c(=O)n(C)c(=O)n2C	-5.2	24.8	56.8*	14.0	-7.0	2.7	58.4*
O=Nc1ccc(NO)c2ccccc12	-19.1	-22.8	85.1*	·	-18.1	·	53.9*
CC1=C(C(=O)OCc2ccc3c(c2)OCO3)C(c2ccccc2OCc2ccccc2)NC(=O)N1 (stereo unspecified)	-2.7	14.8	26.0	32.9	9.7	8.4	·
Cc1nc(NC(=O)c2ccco2)sc1-c1csc(Nc2ccc(Cl)cc2Cl)n1	-6.7	-3.2	22.5	29.9	-23.1	8.7	·
CCC(=O)N(C)C[C@H]1Oc2cc(C#CC3CC3)ccc2S(=O)(=O)N([C@H](C)CO)C[C@@H]1C	·	·	·	·	4.8	·	·
CCn1c(SC)nc2cc(S(=O)(=O)N3CCCCC3)ccc21	-8.4	-12.4	52.5*	-32.5	-18.6	·	41.2*
CCOC(=O)c1cccc(NS(=O)(=O)c2ccc(NC(C)=O)cc2)c1	0.2	9.6	51.6*	42.5	·	2.7	44.0*
Nc1c(C(=O)Nc2ccc(S(=O)(=O)N3CCCC3)cc2)sc2nc3cc4c(cc3cc12)CCC4	-5.7	29.0	-11.9	·	-0.2	-2.5	·
CN1C(=O)c2cc(NC(=O)c3cccc(F)c3)ccc2OC[C@H]2O[C@H](CC(=O)NC3CCC3)CC[C@@H]21	·	·	·	·	11.1	·	·
N#CC(C#N)=C1SC(=Nc2ccccc2)C(=Nc2ccccc2)N1c1ccccc1	-41.5	88.8*	67.4*	·	-71.3	·	78.8*
COCCNc1nc(Oc2cncc(Cl)c2)c2sccc2n1	-19.9	16.6	62.3*	·	8.3	·	78.1*
O=C(Nc1ccc(Br)c2ccccc12)c1ccc2ccccc2c1O	-46.5	-13.0	53.6*	·	30.3	-2.6	72.7*
CCCCN(C(=O)c1ccc(N2CCCC2=O)cc1)c1c(N)n(Cc2ccccc2)c(=O)[nH]c1=O	7.8	-23.3	58.2*	0.8	4.5	·	35.7
Clc1ccccc1OCc1nn2c(-c3ccncc3)nnc2s1	-12.4	-8.8	14.5	1.8	·	8.0	·
SMILES	KKLEB tox	Peg3 prom inh	CF NFkB inh	Mdm2-MdmX inh	LGR2 antag	HSP90 inh	CF NFkB inh conf
C[C@H]1CN([C@@H](C)CO)C(=O)c2cc(NC(=O)Nc3ccc(C(F)(F)F)cc3)ccc2O[C@@H]1CN(C)S(C)(=O)=O	·	·	·	·	-0.7	·	·
Cc1onc(-c2c(F)cccc2Cl)c1C(=O)Nc1cc(S(=O)(=O)N2CCCCC2)ccc1O	-13.6	41.6	56.0*	·	10.6	·	47.5*
O=C(NCC[C@@H]1CC[C@H](NS(=O)(=O)c2cccc(F)c2)[C@H](CO)O1)C1CCC1	·	·	·	·	14.9	·	·
O=C(Nc1nc2c(F)cc(F)cc2s1)c1ccc([N+](=O)[O-])o1	-41.2	-61.4	85.6*	-28.8	-36.6	2.3	16.1
CCOC(=O)c1c(C)[nH]c(C(=O)N/N=C/c2ccc(Br)cc2)c1C	-31.3	-9.4	56.4*	45.9	-16.9	1.7	79.4*
C=CCOc1c(OC)cc(/C=N/Nc2cccc(C(=O)O)c2)c(Br)c1Br	-36.3	-141.2	62.2*	·	·	4.0	67.4*
O=C(C[C@@H]1C=C[C@@H](NS(=O)(=O)c2ccc(F)cc2)[C@H](CO)O1)NC1CCC1	·	·	·	·	12.4	·	·
COCC#Cc1ccc([C@@H]2[C@@H](CO)N3C(=O)CN(C(=O)c4ccncc4)C[C@H]23)cc1	·	·	·	·	18.6	·	·
Cc1ccc(S(=O)(=O)CCC(=O)c2ccc(F)cc2)cc1	-43.6	32.0	85.2*	3.2	-10.4	-4.1	25.9
CN(C)C(=O)[C@@H]1[C@@H](CO)[C@@H]2Cn3c(ccc(-c4ccccc4)c3=O)[C@@H]2N1C(=O)c1ccccn1	·	·	·	·	-6.1	·	·
O=C(O)c1ccc2ncsc2c1	-9.3	-28.7	18.6	4.8	2.6	6.3	·
COc1ccc(S(=O)(=O)Nc2ccc3c(c2)[C@@H]2C[C@@H](CC(=O)NCC4CC4)O[C@H](CO)[C@@H]2O3)cc1	·	·	·	·	9.1	·	·
CCCCCCc1nc2nc(Cl)c(Cl)nc2[nH]1	16.0	-13.5	59.8*	·	10.5	·	32.5
C[C@H]1CN([C@@H](C)CO)C(=O)Cc2cc(NS(=O)(=O)c3ccccc3)ccc2O[C@@H]1CN(C)Cc1ccc(C(=O)O)cc1	·	·	·	·	20.9	·	·
O=C(Nc1c(Cl)ccc2nsnc12)c1ccc([N+](=O)[O-])o1	-20.4	89.7*	86.8*	39.3	6.8	4.4	-5.7
CNC[C@@H]1Oc2ccc(NC(=O)c3ccncc3)cc2C(=O)N([C@H](C)CO)C[C@H]1C	·	·	·	·	16.5	·	·
C[C@@H]1CN([C@@H](C)CO)C(=O)Cc2cc(NS(=O)(=O)c3cccs3)ccc2O[C@H]1CN(C)C	·	·	·	·	-16.2	·	·
